The list is not random: actives were taken first. Their share in the collection is about 6.9%.
IL1B secr inh: inflammasome signaling inhibition, IL-1 beta readout; THP-1 LPS/ATP IL-1B secretion, AlphaLISA, 16 h; hits give low values; activity change, % at 57.5 µM; hit rate 4.7% among 360,000; in the data active means activity change below about -50%; inconclusive means mostly about -30% to -49%
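Secreted IL-1B measured by AlphaLISA bead assay after 16 h compound exposure of THP-1 cells; compounds (final up to 57.5 uM) added 1 h before LPS (250 ng/mL) and ATP (1.25 mM) stimulation; lower signal means less secretion.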
Giardia kill: Giardia lamblia killing; Giardia lamblia trophozoite viability; activity change, % at 7.66 µM, hits read low; hit rate 0.15% among 340,000; AID 540267; in the data active means activity change below about -80%; inconclusive means between about -30% and that limit;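 further: parasites exposed to compound for two days anaerobically before the ATP read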
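Trophozoite viability was measured as ATP-dependent luminescence, read 15-30 min after reagent addition. Before that, parasites at 100 cells/well were exposed to compounds for 48 h, anaerobically, at 37 deg C.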
Vif-A3F inh: Vif-A3F binding inhibition. HeLa A3F-eYFP + Vif (tagged APOBEC3F with the HIV-1 protein that degrades it), YFP fluorescence increase. hit rate 0.2% among 390,000. Potency, µM (doses to about 46.1 µM). AID 602313; further: nearly all actives have a fitted effect of over 65% in size
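HeLa cells stably expressing Vif plus C-terminally eYFP-tagged A3F were seeded, incubated overnight at 37 deg C, dosed with compound, incubated overnight again at 37 deg C. Yellow fluorescence (Ex 488/Em 500-530) reported blocked Vif-mediated A3F-eYFP degradation.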
MCF10A rereplic: induces DNA re-replication in MCF 10a normal breast cells; MCF 10A DNA re-replication, Hoechst nuclear intensity, 48 h; Potency, µM (highest dose often 46.1 µM), most hits filed as activators; hit rate 2.9% among 350,000; further: nearly all actives have a fitted effect of over 50% in size
Vif-APOBEC3G blk: blocks the Vif interaction with human APOBEC3G | Q9HC16 | HeLa A3G-eYFP + Vif (tagged APOBEC3G with the HIV-1 protein that degrades it), YFP fluorescence, overnight | Potency, µM (doses to about 46.1 µM), hits mostly inhibitors | hit rate 0.076% among 410,000 | AID 602310; further: nearly all actives have a fitted effect of over 60% in size
Target sequence (Q9HC16 whole entry, looked up): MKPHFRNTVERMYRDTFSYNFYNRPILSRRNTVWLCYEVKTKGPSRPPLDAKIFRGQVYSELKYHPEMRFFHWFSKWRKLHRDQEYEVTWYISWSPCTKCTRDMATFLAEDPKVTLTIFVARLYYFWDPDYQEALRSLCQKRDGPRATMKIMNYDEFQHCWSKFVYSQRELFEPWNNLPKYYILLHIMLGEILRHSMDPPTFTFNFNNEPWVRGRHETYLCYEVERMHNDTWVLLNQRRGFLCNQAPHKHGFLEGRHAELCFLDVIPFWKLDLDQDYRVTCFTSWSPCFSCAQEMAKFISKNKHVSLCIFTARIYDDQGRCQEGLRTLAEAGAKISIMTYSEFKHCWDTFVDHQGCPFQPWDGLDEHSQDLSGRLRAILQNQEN
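HeLa cells stably expressing Vif and C-terminally eYFP-tagged A3G, seeded overnight at 37 deg C, then exposed to compound by pintool overnight at 37 deg C. Rise in yellow fluorescence (Ex 488/Em 500-530, Acumen) marks blocked Vif-driven A3G degradation.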
SW480 rerep: DNA re-replication induction in SW480 cells; SW480 DNA re-replication, Hoechst DNA content imaging, 48 h; Potency, µM (series often up to 46.1 µM), hits mostly activators; hit rate 1.8% among 340,000; AID 624297; further: nearly all actives have a fitted effect of over 55% in size
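Image-based read-out: total Hoechst fluorescence of nuclei (405 nm excitation, 500-530 nm emission), with hits raising the fraction of high-intensity nuclei. SW480 colon cells incubated 48 hr with compounds at 37 C.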
A number is an active result; – = inactive; ? = inconclusive; · = not tested or not shown. Unless noted, the call rests on the fitted dose curve; in most records, active means well fitted curve in the direction sought with a large enough effect; inconclusive means small, poorly fitted or top-dose-only effect, or another doubt; inactive means no such curve, though single readings can be large; an effect the other way counts as inactive or inconclusive.

SMILES	IL1B secr inh	Giardia kill	Vif-A3F inh	MCF10A rereplic	Vif-APOBEC3G blk	SW480 rerep
COc1cccc(-n2c(SCc3ccc(F)cc3)nc3c([nH]c4ccccc43)c2=O)c1	·	·	–	·	–	·
Cc1ccc(C(=O)Nc2ccc3ncccc3c2)cc1	?	-85	–	–	–	–
COc1cccc2c(=O)c3c(cnn3C)n(C)c12	-54	–	–	?	–	–
COc1ccc(OC)c(NC(=O)CSC2=C(C#N)C(c3ccco3)C3=C(CCCC3=O)N2)c1 (configuration not stated)	–	–	–	?	–	16.4µM
CCN1CCN(c2sc(S(=O)(=O)CC)nc2S(=O)(=O)c2ccc(C)cc2)CC1	–	·	–	·	–	·
Cc1ccc(OCCCNC2CCCC2)cc1	–	–	–	–	–	–
Cc1cc2nc(C3CCN(Cc4nnnn4Cc4ccccc4)CC3)[nH]c2cc1C	-63	–	–	–	–	–
CCCCCCCCCCOC(=O)Cn1c(COc2ccccc2C)[n+](C)c2ccccc21	-97	–	–	?	–	?
Cc1[nH]n(-c2ccc(Cl)cc2)c(=O)c1C(=O)c1ccccc1	–	–	–	4.6µM	–	–
COc1ccc(C2CC(O)(c3ccccc3)Oc3c(C)ccc(C)c32)cc1 (configuration not stated)	?	–	–	?	–	?
CC(=O)O[C@H]1C(=O)[C@@]2(C)[C@H]([C@H](OC(=O)c3ccccc3)[C@]3(O)C[C@H](OC(=O)[C@H](O)C(NC(=O)c4ccccc4)c4ccccc4)C(C)=C1C3(C)C)[C@]1(OC(C)=O)CO[C@@H]1C[C@@H]2O (some centres not stated)	–	?	–	?	–	0.0651µM
COc1ccc(/C=N/Nc2cc(C)nc3ccccc23)cc1	-107	–	–	1.6µM	–	4.1µM
O=c1c2ccccc2oc2cc(NCCCn3ccnc3)ccc12	–	–	–	21µM	–	?
S=C(Nc1ccc(Nc2ccccc2)cc1)NC1CCCCCC1	-79	–	?	–	–	21µM
Cc1ccc(N(CC(=O)Nc2ccccc2-c2ccccc2)S(=O)(=O)c2ccccc2)c(C)c1	–	–	–	20.6µM	–	–
CCC(C)N(CCNC(=O)c1ccc2c(c1)NC(=O)c1ccccc1S2)C1CCCCC1 (configuration not stated)	-86.4	–	–	?	–	?
Cc1ccc(S(=O)(=O)/N=C2/C=C(Sc3ncn[nH]3)C(=O)c3ccccc32)cc1	-105	–	?	–	?	8.2µM
COC(=O)C1=CN(c2ccc(F)cc2)C=C(C(=O)OC)C1c1ccc([N+](=O)[O-])cc1	–	–	–	–	–	–
CCOC(=O)/C=C/C(=O)Nc1cccc([N+](=O)[O-])c1	-65	–	–	3.7µM	–	·
O=C(N/N=C/c1ccc(-c2ccc([N+](=O)[O-])cc2)o1)[C@H]1C[C@@H]1c1ccccc1	–	–	7.08µM	23.1µM	–	8.2µM
CCCCOc1ccc(C(=O)NCCN2CCC(n3c(=O)[nH]c4ccccc43)CC2)cc1	–	·	·	·	·	·
CCS(=O)(=O)c1nc(S(=O)(=O)c2ccc(C)cc2)c(N2CCN(CCO)CC2)s1	–	–	–	–	–	–
CCOc1ccc(OCC)c(S(=O)(=O)NC2CC(C)(C)NC(C)(C)C2)c1	-59.4	–	–	–	–	–
CCCN1C(=O)/C(=C/c2ccc3c(c2)OCO3)NC1=S	–	–	–	?	–	–
Cc1cc(N2CCN(C)CC2)nc2ccc(NC(=O)c3ccccc3F)cc12	-56.0	–	–	?	–	–
SMILES	IL1B secr inh	Giardia kill	Vif-A3F inh	MCF10A rereplic	Vif-APOBEC3G blk	SW480 rerep
N#C/C(=C\c1cn(Cc2ccccc2)c2ccccc12)C(=O)NCc1ccco1	–	–	?	20.6µM	–	?
Cc1cc(NC(=O)C(C)(C)C)cc(-c2nc3ncccc3o2)c1O	·	·	–	·	–	·
COc1cc(C2C3=C(COC3=O)Oc3cc4c(cc32)OCO4)cc(OC)c1O (configuration not stated)	–	–	–	?	–	?
Cc1c(Cl)sn(-c2ccc(Cl)cc2)c1=O	?	–	–	3.3µM	–	1.8µM
COc1cccc(CNc2sc3c(c2C(=O)Nc2ccc(OC)cc2OC)CCC3)c1	·	·	–	·	–	·
COc1cc(O)ccc1-c1nc2ccc(Br)cn2c1Nc1ccccc1C	·	·	–	·	–	·
Nc1c(C(=O)Nc2ccccc2)nnn1-c1ccc2c(c1)OCCO2	-60	–	–	–	–	–
Cc1ccc(S(=O)(=O)CC(C)N2CCOCC2)c(S(=O)(=O)CC(C)N2CCOCC2)c1 (configuration not stated)	–	–	–	–	–	–
Cc1ccc(-c2cc(C(=O)N/N=C/c3c[nH]c4ccccc34)n[nH]2)o1	–	–	–	–	?	3.7µM
CCOc1ccc(NC(=O)Cn2cnc3sc(C)c(S(=O)(=O)N4CCN(c5ccccc5OC)CC4)c3c2=O)cc1	·	·	–	·	–	·
COc1ccc(-c2nc(N)nc(C(F)(F)F)c2-c2cscn2)c(O)c1	–	–	–	–	–	–
Cc1cccc(/C=N/NC(=O)c2ccc(NC(=O)c3ccc(Cl)cc3)cc2)n1	–	–	–	–	?	–
O=C(Cn1ncc(Cl)c(Cl)c1=O)N1CCOCC1	-99	–	–	3.7µM	–	2.9µM
CCCc1nc2c(s1)CCc1onc(-c3ccc(OC)cc3)c1-2	–	–	–	8.2µM	–	–
O=C(NCCCSc1ccccc1)c1cnc(Cl)c(Cl)c1	-94	–	–	–	–	–
COc1cccc(CNC(=O)C(=O)NCC(c2ccco2)S(=O)(=O)c2cccs2)c1 (configuration not stated)	·	·	–	·	–	·
Cn1c(-c2ccc(F)cc2)cnc1SCC(=O)N1CCCc2ccccc21	–	–	–	–	–	–
Nc1nc2c(nc(N3CCOCC3)n2COCCO)c(=O)[nH]1	·	·	·	·	–	·
COc1ccc(C2CC(c3ccccc3)=NN2c2ccc(C(N)=O)cc2)cc1 (configuration not stated)	-54.5	–	–	?	–	20.6µM
Cc1nc(NCCc2ccccc2)sc1C(=O)N(C)C	–	–	–	–	–	–
O=C(N/N=C/c1ccc([N+](=O)[O-])o1)c1sc2ccccc2c1Cl	-78	-95	8.9µM	?	?	–
O=[N+]([O-])c1ccc(C(c2sc3nc(-c4ccco4)nn3c2O)N2CCC3(CC2)OCCO3)cc1 (configuration not stated)	·	·	–	·	–	·
Cc1cc(C)nc(/N=C(\N)Nc2ccc(OCCC(C)C)cc2)n1	-98	–	–	?	–	–
COC(=O)c1ccc2nc(C)cc(Nc3ccc(O)cc3)c2c1	·	·	–	·	–	·
Cc1ccc2cc(CN(Cc3ccc(F)cc3)Cc3nnnn3C3CCCC3)c(=O)[nH]c2c1	-61	–	–	–	–	–
CC1(C)C(=O)Nc2ccccc2N1C(=O)Cn1ncc(Cl)c(Cl)c1=O	-99	–	–	?	–	9.2µM
CCOc1cc(Br)c(COc2ccc(C)nc2[N+](=O)[O-])cc1OCC	–	–	–	?	–	–

Bioassay records from PubChem BioAssay.
